From PubChem BioAssay (EPA / NIEHS) come the findings set out here.

One may read the AC50 as the concentration giving half of the maximal activity seen.

Structures are written as SMILES. “And” between values parts separate entries of the source, which are not always exact repeats. Equal entries are not always repeated. Some compounds were tested as several samples or in several runs, with calls that do not always agree. The source made the active and inactive calls. How the source made its calls: active means hit-call score of the fitted dose curve at least 0.9, where 1 is the maximum; inactive means score below 0.9.

The nature of this test: ATG_M_32_CIS: Attagene CIS-FACTORIAL HepG2 Assay for M32 Transcription Factor (Internal Marker) (AID 2282949).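 Further: background control marker of the multiplexed CIS panel rather than a real target.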 The note with it: HepG2 Attagene cis-factorial M32 reporter, mRNA; actives raise or lower the signal. The method, boiled down: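 HepG2 human liver cells transiently transfected with cis-promoter-driven multiple reporter transcription units, dosed 24 h. Reporter mRNA quantified by RT-PCR, FAM-labelled primer extension, HpaI digest and capillary electrophoresis; bidirectional fit versus DMSO baseline.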
As for `CCCCOC(=O)[C@@H](C)Oc1ccc(Oc2ccc(C(F)(F)F)cn2)cc1`, the molecule was classed as inactive.

On to `CCOC(=O)c1ccc(O)cc1`, for which the result was inactive. On to `COC(=O)c1ccccc1S(=O)(=O)NC(=O)Nc1nc(OC(F)F)cc(OC(F)F)n1`, for which the call was inactive.

With `COC(=O)c1cccc(C)c1S(=O)(=O)NC(=O)Nc1nc(OCC(F)(F)F)nc(N(C)C)n1`, the molecule was called inactive. Same read-out and setting: for `CCC(O)=C1C(=O)CC(C(=O)O)CC1=O` (centres undefined) the value was “inactive”; for `CCCCOC(=O)C(C)Oc1ccc(Oc2ccc(C(F)(F)F)cn2)cc1` (centres undefined), “inactive”. Regarding `COC(=O)CSc1cc(N=c2sc(=O)n3n2CCCC3)c(F)cc1Cl`, the call was inactive. In the case of `COc1nc(C)nc(NC(=O)NS(=O)(=O)c2ccccc2OCCCl)n1`, the result was inactive. Take `N[C@@H](Cc1cc(I)c(Oc2ccc(O)c(I)c2)c(I)c1)C(=O)O`: the molecule was called inactive.

In the case of `CCCCC(CC)CN1C(=O)C2C3C=CC(C3)C2C1=O` (centres undefined), the outcome was inactive. Regarding `C[C@]12CC[C@@H]3c4ccc(O)cc4C[C@@H](CCCCCCCCCS(=O)CCCC(F)(F)C(F)(F)F)[C@H]3[C@@H]1CC[C@@H]2O` (some centres undefined), the molecule was called inactive. Take `CC(C)CCCCCCc1ccc(O)cc1`: the half-maximal activity concentration (AC50) is 18 µM (active) and 17.2 µM (active); the molecule was called inactive. Regarding `O=C(c1ccc(O)cc1O)c1ccc(O)cc1O`, the result was inactive. On to `CN(C)C(=O)Nc1ccc(Cl)c(Cl)c1`, for which the result was inactive. Turning to `COCCO`, the outcome was inactive.

Take `N#CSCSc1nc2ccccc2s1`: the molecule was called inactive.

For `CCOC(=O)COc1cc(-n2ncc(C(F)(F)F)c(C)c2=O)c(F)cc1Cl`, the call was inactive.

For `C#C[C@]1(O)CC[C@H]2[C@@H]3CCC4=CC(=O)CC[C@@H]4[C@H]3CC[C@@]21CC`, the result was inactive.
